Compound activity (PubChem BioAssay)
Most compounds without a hit are left out; they make up all but 1.2% or so of the library.
PTPN22 inh 2 – blocks human PTPN22 phosphatase activity; Q9Y2R2; recombinant LYP catalytic domain, DiFMUP fluorescence; inhibition, % at 2 µM; hit rate 0.21% among 96,000; AID 640;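 active = inhibition at 2 µM at or above a set limit, the screen mean plus 3 SD, cut at about 24% in these data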;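 note: 0% = DMSO with enzyme and 100% = enzyme fully blocked by orthovanadate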
Target sequence (Q9Y2R2 whole entry, looked up, the tested form may be a part): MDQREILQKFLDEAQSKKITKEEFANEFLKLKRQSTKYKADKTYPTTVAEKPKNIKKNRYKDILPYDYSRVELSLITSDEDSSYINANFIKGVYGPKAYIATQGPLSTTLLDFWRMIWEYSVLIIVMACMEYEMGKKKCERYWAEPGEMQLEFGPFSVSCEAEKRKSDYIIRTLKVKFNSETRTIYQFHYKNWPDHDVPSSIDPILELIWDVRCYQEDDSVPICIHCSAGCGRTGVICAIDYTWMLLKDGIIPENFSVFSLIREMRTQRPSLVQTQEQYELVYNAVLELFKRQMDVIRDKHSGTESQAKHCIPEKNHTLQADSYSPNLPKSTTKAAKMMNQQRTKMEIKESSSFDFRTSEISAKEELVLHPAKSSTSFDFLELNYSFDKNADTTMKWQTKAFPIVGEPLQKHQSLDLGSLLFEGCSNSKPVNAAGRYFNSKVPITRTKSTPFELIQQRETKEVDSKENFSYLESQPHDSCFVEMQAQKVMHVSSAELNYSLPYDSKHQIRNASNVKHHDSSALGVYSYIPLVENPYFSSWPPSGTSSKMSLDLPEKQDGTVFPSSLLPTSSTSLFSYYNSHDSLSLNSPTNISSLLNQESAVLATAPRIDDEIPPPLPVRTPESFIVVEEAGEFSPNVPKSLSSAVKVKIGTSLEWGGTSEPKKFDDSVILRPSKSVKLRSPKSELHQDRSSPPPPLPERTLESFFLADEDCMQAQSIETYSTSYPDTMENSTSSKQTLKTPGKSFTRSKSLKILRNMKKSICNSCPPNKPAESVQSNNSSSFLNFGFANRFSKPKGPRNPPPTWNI
EphB4 ephrin blk – EphB4-ephrin-B2 interaction antagonism | hit rate 0.15% among 97,000 | AID 720 | EphB4 LBD / TNYL-RAW-Alexa532 peptide, fluorescence polarization | inhibition, % at 7 µM | P54760;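 active = inhibition above the screen-wide mean inhibition plus 3 SD, cut at about 15% in these data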;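 note: 0% = DMSO wells and 100% = excess unlabeled TNYL-RAW peptide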
PLK1 PBD inh – inhibitors of human Plk1 polo box domain binding; inhibition, %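 (tested at about 20 µM)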; Plk1 PBD phosphopeptide binding, fluorescence polarization; AID 693; P53350; hit rate 0.13% among 97,000; in the data active = inhibition above about 34%, passing the limit was not always enough
PLK1 inh – blocks human PLK1 kinase activity; P53350; recombinant PLK1 kinase, TR-FRET peptide phosphorylation; inhibition, % at 10 µM; hit rate 0.53% among 97,000; AID 619;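 active = inhibition of 50% or more in the single-concentration screen; inactive = inhibition below 50%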;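 note: 0% = DMSO max control and 100% = H-89 dihydrochloride min control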
LYP act – increases human PTPN22 phosphatase activity; Q9Y2R2; recombinant LYP, DiFMUP fluorescence; 0 = plate median, 100 = signal doubled; activation, % at 2 µM; hit rate 0.11% among 96,000; AID 697;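 active = activation at 2 µM above a set limit, the mean plus 5 SD, cut at about 37% in these data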
The depositor's hits bear a star; [ ] = remark or other dose.

What do the screens show for `c1ccc(-c2nn3c(Cn4cnc5ccccc54)nnc3s2)cc1`?
PTPN22 inh 2: -1; EphB4 ephrin blk: 2; PLK1 PBD inh: -2; PLK1 inh: -12; LYP act: 0

What do the screens show for `CCS(=O)(=O)n1nc(-c2ccc(Cl)cc2)nc1SC`?
PTPN22 inh 2: 9; EphB4 ephrin blk: 1; PLK1 PBD inh: -4; PLK1 inh: -7; LYP act: -11

What do the screens show for `Cn1c(CN2CCOCC2)nnc1SCC(=O)NCCc1ccccc1`?
PTPN22 inh 2: -8; EphB4 ephrin blk: 6; PLK1 PBD inh: 26; PLK1 inh: -13; LYP act: 4

How did CN(CC(=O)Nc1nccs1)S(=O)(=O)c1ccc(F)cc1 do in these assays?
PTPN22 inh 2: 8; EphB4 ephrin blk: -3; PLK1 PBD inh: 1; PLK1 inh: 53*; LYP act: -6

What do the screens show for `COc1ccc(C(=O)Cc2ccc(OC)c(OC)c2)c(OC)c1`?
PTPN22 inh 2: 3; EphB4 ephrin blk: 1; PLK1 PBD inh: 7; PLK1 inh: -14; LYP act: -1

What do the screens show for `O=C(NNC(=O)C1CCCCC1)C(=O)NC1CCCCC1`?
PTPN22 inh 2: 7; EphB4 ephrin blk: 16*; PLK1 PBD inh: -11; PLK1 inh: -11; LYP act: -3

What do the screens show for `Cc1cccc(Nc2ncnc3nc[nH]c23)c1C`?
PTPN22 inh 2: 4; EphB4 ephrin blk: 0; PLK1 PBD inh: -41; PLK1 inh: 56*; LYP act: -6

What do the screens show for `CCCC(=O)c1cc(F)c(N2CCOCC2)cc1C`?
PTPN22 inh 2: -5; EphB4 ephrin blk: -8; PLK1 PBD inh: -2; PLK1 inh: -13; LYP act: 4

What do the screens show for `CCOC(=O)c1sc(NC(=O)C(CC)Sc2nc3ccccc3[nH]2)nc1C` (stereo unspecified)?
PTPN22 inh 2: 25*; EphB4 ephrin blk: 2; PLK1 PBD inh: -20; PLK1 inh: -9; LYP act: -24

Results for O=C(CN(Cc1cccs1)C(=O)CSc1nnc(COc2ccccc2)o1)NC1CCCC1 ?
PTPN22 inh 2: 3; EphB4 ephrin blk: 20*; PLK1 PBD inh: 2; PLK1 inh: 0; LYP act: -4

What do the screens show for `COc1ccc2oc(C(=O)CCC(=O)O)c(N)c2c1`?
EphB4 ephrin blk: -8; PLK1 PBD inh: 12; PLK1 inh: 63*

What do the screens show for `CC(/C=N/n1c(C2CCCCC2)n[nH]c1=S)=C\c1ccccc1`?
PTPN22 inh 2: 26*; EphB4 ephrin blk: -6; PLK1 PBD inh: -6; PLK1 inh: -7; LYP act: -23

Results for Clc1ccc(Oc2ncnc3oc(-c4ccccc4)cc23)cc1 ?
PTPN22 inh 2: 8; EphB4 ephrin blk: 4; PLK1 PBD inh: -7; PLK1 inh: -39; LYP act: -4

Results for COc1ccc(-c2cn(/N=C/c3ccc(Cl)cc3Cl)c(N)n2)cc1 ?
PTPN22 inh 2: 12; EphB4 ephrin blk: 3; PLK1 PBD inh: -20; PLK1 inh: 61*; LYP act: -13

How did Cc1ccc(NCC(=O)N/N=C/c2ccc(OC(=O)c3ccco3)cc2)cc1 do in these assays?
PTPN22 inh 2: 4; EphB4 ephrin blk: 6; PLK1 PBD inh: -9; PLK1 inh: -7; LYP act: 0

Results for CCOc1ccc(NC(=O)C2CCN(C(=O)NC3CCCCC3)CC2)cc1 ?
PTPN22 inh 2: 1; EphB4 ephrin blk: -3; PLK1 PBD inh: -7; PLK1 inh: 52*; LYP act: -2

What do the screens show for `CCCc1c(C)c2c(C)[nH]nc2oc1=O`?
PTPN22 inh 2: 2; EphB4 ephrin blk: 0; PLK1 PBD inh: 21; PLK1 inh: 58*; LYP act: -5

Results for CN1CCN(c2cc(=O)n(C3CCCCC3)c(=O)[nH]2)CC1 ?
EphB4 ephrin blk: 5; PLK1 PBD inh: 4; PLK1 inh: 65*

What do the screens show for `O=C(/C=C/c1ccccc1Cl)NCc1ccccc1`?
PTPN22 inh 2: 0; EphB4 ephrin blk: 16*; PLK1 PBD inh: 0; PLK1 inh: -9; LYP act: 3

Results for O=C1CCC(C(=O)OCc2c(Cl)cccc2Cl)N1 (stereo unspecified) ?
PTPN22 inh 2: 9; EphB4 ephrin blk: -2; PLK1 PBD inh: -4; PLK1 inh: -10; LYP act: -6

What do the screens show for `Cc1ccc(/C=C2\SC(=S)N(CCCC(=O)Nc3ccccn3)C2=O)cc1`?
PTPN22 inh 2: 6; EphB4 ephrin blk: 12; PLK1 PBD inh: -6; PLK1 inh: -13; LYP act: -3

What do the screens show for `CC(C)NC(=O)CN(C)S(=O)(=O)c1ccc(F)cc1`?
PTPN22 inh 2: 10; EphB4 ephrin blk: -2; PLK1 PBD inh: 24; PLK1 inh: -7; LYP act: -12

Results for O=C(Nc1ccc2oc(-c3ccc4ccccc4c3)nc2c1)c1ccc2c(c1)OCCO2 ?
PTPN22 inh 2: 31*; EphB4 ephrin blk: -9; PLK1 PBD inh: -11; PLK1 inh: -9; LYP act: -29

Results for O=C1CN(c2nc3ccccc3n3cnnc23)CC(=O)N1CCc1ccccc1 ?
PTPN22 inh 2: 8; EphB4 ephrin blk: -1; PLK1 PBD inh: -6; PLK1 inh: 5; LYP act: -9

How did COc1ccc(Cl)cc1CN1CCN(c2nc(C)cc(C)c2C#N)CC1 do in these assays?
PTPN22 inh 2: -2; EphB4 ephrin blk: -1; PLK1 PBD inh: 26; PLK1 inh: 62*; LYP act: -1

How did Cn1c(=O)c(NCCc2ccccc2)c2c3c(cccc31)C(=O)c1ccccc1-2 do in these assays?
PTPN22 inh 2: -1; EphB4 ephrin blk: 119*[fluorescence artefact?]; PLK1 PBD inh: -207; PLK1 inh: -152; LYP act: 0

What do the screens show for `O=C(Nc1ccc2oc(-c3ccc(Cl)c(Cl)c3)nc2c1)c1ncn[nH]1`?
PTPN22 inh 2: 40*; EphB4 ephrin blk: 3; PLK1 PBD inh: -6; PLK1 inh: -6; LYP act: -40

What do the screens show for `COC(=O)C(O)(CC(=O)Nc1ccccc1OC)C(F)(F)F` (stereo unspecified)?
PTPN22 inh 2: -5; EphB4 ephrin blk: 6; PLK1 PBD inh: -8; PLK1 inh: -3; LYP act: 4

What do the screens show for `CCN(CC)c1ccc(N2C(=O)/C(=C/c3cccs3)SC2=S)cc1`?
PTPN22 inh 2: -4; EphB4 ephrin blk: -5; PLK1 PBD inh: -22; PLK1 inh: -7; LYP act: 1

How did CCCCNc1c2c3c(cccc3n(C)c1=O)C(=O)c1ccccc1-2 do in these assays?
PTPN22 inh 2: -8; EphB4 ephrin blk: 15; PLK1 PBD inh: -138; PLK1 inh: -129; LYP act: 7

What do the screens show for `CC1Cc2ccccc2N1C(=O)CSc1nnc(Cc2ccccc2)n1CCc1ccccc1` (stereo unspecified)?
PTPN22 inh 2: 8; EphB4 ephrin blk: 0; PLK1 PBD inh: -7; PLK1 inh: -6; LYP act: -9

What do the screens show for `CCN1CCN(CCNC(=O)C2CCN(Cc3nc(-c4ccc(Cl)cc4)oc3C)CC2)CC1`?
EphB4 ephrin blk: 5; PLK1 PBD inh: -20; PLK1 inh: 65*
